SMILES strings stand for the structures. About 14,000 (4.5%) of roughly 310,000 compounds showed an effect of 50% or more. Effects have a minus sign here. Only a selection was taken, and strong results are over-represented in it overall.
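Further: peak tail current of the secondary pulse compared with the same well before compound.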

The target in this test is human ether-à-go-go-related gene (hERG) potassium channel (human, UniProt Q12809). As to the kind of experiment: primary screen, population patch clamp on CHO cells stably expressing hERG; higher = less effect of the substance.
Sequence of human ether-à-go-go-related gene (hERG) potassium channel (Q12809 whole entry, looked up): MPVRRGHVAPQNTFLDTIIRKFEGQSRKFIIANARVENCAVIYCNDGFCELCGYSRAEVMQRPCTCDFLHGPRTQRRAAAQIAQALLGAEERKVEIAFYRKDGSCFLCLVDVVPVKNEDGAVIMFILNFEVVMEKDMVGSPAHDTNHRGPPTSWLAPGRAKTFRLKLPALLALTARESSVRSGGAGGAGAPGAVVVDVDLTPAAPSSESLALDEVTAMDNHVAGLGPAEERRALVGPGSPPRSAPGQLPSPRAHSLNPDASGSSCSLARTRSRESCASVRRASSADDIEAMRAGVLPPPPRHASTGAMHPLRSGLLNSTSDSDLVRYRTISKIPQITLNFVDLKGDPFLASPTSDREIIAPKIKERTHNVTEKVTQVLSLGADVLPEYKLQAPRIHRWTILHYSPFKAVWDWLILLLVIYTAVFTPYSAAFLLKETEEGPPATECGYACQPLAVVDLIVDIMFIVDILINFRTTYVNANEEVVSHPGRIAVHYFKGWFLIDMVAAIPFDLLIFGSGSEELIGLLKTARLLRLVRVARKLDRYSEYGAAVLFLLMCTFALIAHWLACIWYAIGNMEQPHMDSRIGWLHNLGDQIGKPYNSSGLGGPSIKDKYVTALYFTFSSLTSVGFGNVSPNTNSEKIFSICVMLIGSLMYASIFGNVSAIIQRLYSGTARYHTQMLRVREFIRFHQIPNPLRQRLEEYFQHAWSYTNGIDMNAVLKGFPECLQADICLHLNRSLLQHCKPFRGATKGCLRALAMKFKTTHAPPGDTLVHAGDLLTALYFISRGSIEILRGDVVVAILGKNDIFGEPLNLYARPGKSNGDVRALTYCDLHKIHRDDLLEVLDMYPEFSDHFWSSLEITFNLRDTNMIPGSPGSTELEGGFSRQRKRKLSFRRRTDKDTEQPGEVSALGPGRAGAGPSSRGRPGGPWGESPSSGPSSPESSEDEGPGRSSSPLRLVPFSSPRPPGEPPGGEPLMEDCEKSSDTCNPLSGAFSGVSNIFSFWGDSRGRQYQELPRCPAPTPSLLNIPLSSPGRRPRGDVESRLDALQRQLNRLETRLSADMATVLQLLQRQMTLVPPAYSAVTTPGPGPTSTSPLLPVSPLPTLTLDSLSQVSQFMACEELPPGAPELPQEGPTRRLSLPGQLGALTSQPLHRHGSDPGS
On to `COCCCn1c(SCC(=O)Nc2nnc(C)s2)nnc1-c1ccoc1C`, for which the “hERG current change (%, negative = inhibition) at 10uM” value is given as 4.33%.
Then `Cc1sc(NC(=O)C2CCCCC2C(=O)O)c(C(N)=O)c1-c1ccc(C(C)C)cc1` (stereo not drawn), with -9.39%; and `COc1ccc(Nc2nc(N)c([N+](=O)[O-])c(N3CCCC3)n2)cc1`, with -22.8%; and `O=C(C1CCN(S(=O)(=O)c2cnc[nH]2)CC1)N1CCN(Cc2ccc3c(c2)OCO3)CC1`, with 0.674%.
Then `O=C(NC1CCCC1)C(c1cccnc1)N(C(=O)c1csnn1)C1CCCC1` (stereo not drawn), with 13%; and `O=CNC1CCCc2c1[nH]c1ccc(Cl)cc21` (stereo not drawn), with -9.15%; and `COc1cccc(OC(=O)N2CCOCC2)c1`, with 8.3%.
For `Oc1ccc(C[C@@H]2CNCCN2CCc2cccc3ccccc23)cc1` the value was -64.5%; for `O=C(Cn1nc(-c2cccc(Cl)c2)ccc1=O)Nc1ccccc1Br`, 10.7%; for `Cc1cc(=O)c2cc(Br)ccc2n1CC(=O)NCc1ccccc1`, -12.8%.
As for `CCN(CC)CCN(C(=O)c1ccc(Br)s1)c1nc2cc3c(cc2s1)OCO3.Cl`, the “hERG current change (%, negative = inhibition) at 10uM” value was found to be -12%.
Then `CCCn1c(N)c(N(CCOC)C(=O)c2ccc(N(C)S(=O)(=O)c3ccc(C)cc3)cc2)c(=O)[nH]c1=O`, with 7.32%.
Then `CCOC(=O)CN1N=C(c2ccc(C)cc2)CCC1=O`, with -47.2%; and `CCCOc1cccc(C(=O)Nc2cc(NC(=O)c3ccco3)ccc2OC)c1`, with -81.2%; and `C#CCOCCOCCOCCNc1nc(N2CCN(C(=O)[C@H]([C@@H](C)CC)n3cc([C@@H](N)CO)nn3)CC2)nc(N2CCN(C(=O)[C@H]([C@@H](C)CC)n3cc([C@@H](N)CC(C)C)nn3)CC2)n1.Cl`, with 7.34%.
On to `COc1ccccc1C(=O)N1CCN(C2CCN(Cc3ccccc3)CC2)CC1`, for which the “hERG current change (%, negative = inhibition) at 10uM” value worked out at -23.2%.
Then `COc1cc(OC)cc(C(=O)N[C@H](C(=O)OCC(=O)Nc2cccc(F)c2)C(C)C)c1`, with -5.55%; and `COc1ccc([C@@H]2CC(=O)c3c(O)cc(O)cc3O2)cc1O`, with 5.19%.
Then `COc1cccc(C(=O)C2CCCN(Cc3ccccn3)C2)c1` (stereo not drawn), with -26%; and `COc1cc(CN2CCN(c3cccc(C)c3C)CC2)cc(OC)c1O`, with -45.4%; and `CCn1c(COc2cccc(C)c2)nnc1SCC(=O)Nc1cccc(C(=O)OC)c1`, with -2.45%.
As to `CCCn1c2c(c(O)c(C(=O)NC)c1=O)CCCC2`, the “hERG current change (%, negative = inhibition) at 10uM” value is given as -6.66%.
`O=C(NCCCn1ccnc1)/C(=C/c1ccco1)NC(=O)c1cccs1`: the “hERG current change (%, negative = inhibition) at 10uM” value is on record as -53.2%.
For the compound `Cc1cccc(C2C3=C(CCCC3=O)N=C3c4ccccc4C(=O)C32)c1` (stereo not drawn), the “hERG current change (%, negative = inhibition) at 10uM” value is given as -0.327%.
Then `C=C(C)Cn1c(=O)c2c(nc3n2CCCN3CCc2ccccc2)n(C)c1=O`, with -73.3%; and `Cc1cccc(N2CCN(C(=O)CCNC(=O)Cn3ccc4ccccc4c3=O)CC2)c1C`, with -55.5%; and `O=C(CSc1ncc(-c2ccccc2)nn1)NCc1ccco1`, with -23.6%.
For `c1ccc(CN2CCN(c3nc(-c4ccccc4)nc4ccccc34)CC2)cc1` the value was 8.72%; for `N#CC1=C(Nc2ccccc2)SC=C(c2ccc(Cl)c(Cl)c2)N=C1N1CCOCC1`, -50.9%; for `COc1ccc(OCC(=O)NNC(=O)C2CCN(c3ncnc4sc(C)c(C)c34)CC2)cc1`, -52.5%.
For `Cc1ccc(Cn2nc(C)c(NC(=O)CCCn3nc(C)c([N+](=O)[O-])c3C)c2C)cc1` the value was -10.9%.
Regarding `CC(=O)c1ccc(N2CCN(C(=O)c3nn(Cc4ccccc4)c(=O)c4ccccc34)CC2)cc1`, the “hERG current change (%, negative = inhibition) at 10uM” value was -75.1%.
For the compound `Cc1cccc(S(=O)(=O)C(C#N)c2nc3ccccc3nc2N2CCCC2)c1` (stereo not drawn), the “hERG current change (%, negative = inhibition) at 10uM” value is -18.4%.
Take `CCCCCCN=C(C)c1c(O)n(CCCC)c(=O)[nH]c1=O`: the “hERG current change (%, negative = inhibition) at 10uM” value is reported as -8.21%.
Then `O=C(Nc1ccccc1N1CCCC1)c1ccc([N+](=O)[O-])o1`, with 5.51%; and `O=C(CCC(=O)N/N=C/c1ccc(Br)s1)NCc1ccccc1`, with 5.19%; and `Cc1c(C(=O)Nc2cc(S(=O)(=O)N3CCOCC3)ccc2N2CCN(C)CC2)oc2ccccc12`, with -10.8%.
As to `O=C1COc2ccc(C(=O)COC(=O)CNC(=O)C3CCCCC3)cc2N1`, the “hERG current change (%, negative = inhibition) at 10uM” value is recorded as -7.17%.
Then `CCOc1ccc(Cl)cc1S(=O)(=O)N1CCC(C(=O)NCC2CCCO2)CC1` (stereo not drawn), with -2.63%.
For `CCOC(=O)C1CCN(S(=O)(=O)c2ccc3c(c2)CCN3C(=O)C2CCC2)CC1` the value was 14.1%.
As for `CC(C)CCNC1=CC(=O)CC(c2ccccc2)C1` (stereo not drawn), the “hERG current change (%, negative = inhibition) at 10uM” value was -33.2%.
For `Cc1ccccc1OCC(=O)NNC(=O)C1CCN(c2ncnc3sc(C)c(C)c23)CC1` the value was -19.3%.

(Values after article PMC4336329 (PLoS ONE, 2015).)
